# In the library only some 2.3% were active in any assay of this set; here they are far more common.
# B2AR ag – human beta-2 adrenergic receptor agonism by FAP | response, % (test concentration not listed) | Am2.2-beta2AR cells, FAP receptor internalization, flow cytometry | 340,000 tested, 0.43% active | AID 504454;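 active means response above a set limit, near 3 SD of response in nonfluorescent compounds, cut at about 42% in these data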
# Exocytosis inh – lytic granule exocytosis inhibition | AID 651702 | 360,000 tested, 0.66% active | TALL-104 LAMP-1 surface exposure, flow cytometry; cells stimulated with thapsigargin and PMA | inhibition, % at 10 µM;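 active means inhibition above about 55%, limit read from the data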
# HTR2A ag – mouse HTR2A agonism via beta-arrestin recruitment. P35363. CHO-K1 mHTR2A beta-arrestin complementation, luminescence; percent of 30 µM serotonin response. 360,000 tested, 0.66% active. AID 624169. activation, % at 7.6 µM;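 active means activation above a run cutoff, the mean activation of all tested compounds plus 3 SD, cut at about 14% in these data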
# ABHD5-PLIN5 inh – inhibitors of human ABHD5-perilipin-5 interaction | inhibition, % at 4 µM | Q00G26+Q8WTS1 | 360,000 tested, 0.78% active | Split G. princeps luciferase complementation, luminescence, 4 h;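 active means inhibition above the mean inhibition across every tested compound plus 3 SD, cut at about 22% in these data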
# NTR1 agonist – NTR1 (human) agonism; activation, % at 20 µM; P30989; NTR1-U2OS beta-arrestin-GFP spot imaging, agonist mode; 330,000 tested, 0.17% active;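 active means activation at or above 40% of the spot to cytoplasm intensity ratio, with at least 20 cells analyzed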
# Beta2AR ag CP1 – human beta-2 adrenergic receptor agonism, cherry pick. shares compounds with B2AR ag. Am2.2-beta2AR cells, FAP surface receptor, flow cytometry; hits give low values. percent response (surface receptor), % at 10 µM. 1,100 tested, 25% active. AID 540358;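 active means surface receptor percent response at or below 58%, roughly 3 SD from nonfluorescent compounds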
# B2AR FAP counter – counter-screen for beta-2AR agonists: fluorescence in Am2.2 cells | shares compounds with B2AR ag | FAP fluorogen flow cytometry, fluorescence counterscreen; hits give low values | calls only at 10 µM | 1,100 tested, under 10 active | AID 588765;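 active means percent response below a set limit in fluorescence channel 1 and below 50% in channel 8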
# A number is an active result; - = inactive; . = no result shown.
SMILES,B2AR ag,Exocytosis inh,HTR2A ag,ABHD5-PLIN5 inh,NTR1 agonist,Beta2AR ag CP1,B2AR FAP counter
COc1ccc(C)cc1S(=O)(=O)N(C)CC(=O)N1CCN(c2ccccc2)CC1,-,-,-,-,-,-,-
N#CC(c1ccc(Cl)cc1)(c1ncc(C(F)(F)F)cc1Cl)N1CCOCC1 (stereo not drawn),-,-,-,-,-,.,.
Cc1cc(C)n(C(=O)CCCC(=O)n2nc(C)cc2C)n1,54,-,-,-,-,-,-
OC(COC(c1ccc(Cl)cc1)c1ccc(Cl)cc1)CN1CCCC1 (stereo not drawn),-,-,-,-,-,.,.
CC(C)CNC(=O)CCCc1c[nH]c2ccccc12,-,-,-,-,-,.,.
CC1=C(C#N)C(c2cn(-c3ccccc3)nc2-c2cccs2)C(C#N)=C(C)N1,108,-,-,-,-,13,-
Cc1cc(N/N=C/c2ccc(F)cc2)nc(NCc2ccccc2)n1,-,-,-,-,-,.,.
CC(C(=O)N1CCCCCC1)c1ccc([N+](=O)[O-])cc1 (stereo not drawn),-,-,-,-,-,.,.
Cc1ccc(-c2nc(NC(=O)c3cc(C(C)(C)C)nn3C)sc2C)cc1Cl,-,-,-,-,-,-,-
Cc1cc(S(=O)(=O)N2CCOCC2)ccc1OCC(=O)Nc1cccc(F)c1,-,-,-,-,-,-,-
COc1ccc(C2=NN(C(=O)c3cccs3)C(c3ccc(OC)cc3)C2)cc1 (stereo not drawn),43.5,-,-,-,-,43.5,-
COc1ccccc1-c1cc(C(F)(F)F)nc(S(=O)(=O)CCCC(=O)O)n1,-,-,-,-,-,.,.
CCOC(=O)[C@@H]1[C@H]2COc3ccccc3[C@H]2N2C(=O)N(c3ccc(Cl)cc3)C(=O)[C@]12C,-,-,-,-,-,.,.
COC(=O)c1cc(NC(=O)Cn2c(=O)oc3ccccc32)cc(C(=O)OC)c1,70.6,-,-,-,-,-,-
CS(=O)(=O)c1ccc(C(=O)OCc2nnc(-c3ccccc3)o2)cc1[N+](=O)[O-],85,-,-,-,.,-,-
CC(C)C[C@@H]1CN=C(N)N1C[C@@H]1CCCN1C[C@@H](C(C)C)N1C[C@@H](Cc2ccccc2)N(CCc2ccc(Cl)c(Cl)c2)C1=N,-,-,-,-,-,.,.
CCOc1ccc(C2CC=C(C(C)=O)CN2S(=O)(=O)c2ccc(C)cc2)cc1 (stereo not drawn),.,-,-,-,.,.,.
CC1CN(C(=O)Nc2cccc(Cl)c2)C2(CCCCCC2)O1 (stereo not drawn),-,-,-,-,-,.,.
Cc1ccc(OCC(=O)Nc2ccc(S(=O)(=O)N3CCCC3)cc2)cc1,-,-,-,-,-,.,.
CCOc1cc(C(=S)N2CCOCC2)ccc1OS(=O)(=O)c1ccccc1[N+](=O)[O-],-,-,-,-,-,-,-
Fc1ccc(Sc2nc(-c3ccccc3)nnc2C(F)(F)F)cc1,43.6,-,-,-,-,20.8,-
COc1cc(/C=C2/C(=O)NN(c3cccc(F)c3)C2=O)ccc1OC(=O)c1ccco1,47,-,-,-,-,-,-
Cc1ccc([N+](=O)[O-])cc1Nc1nc(N2CCOCC2)nc(N2CCOCC2)n1,49.9,-,-,-,-,-,-
Cc1ccc2nc(/C(C#N)=C/c3ccc(-c4ccccc4C(=O)O)o3)[nH]c2c1,-,-,-,-,-,.,.
Oc1c(CN2CCOCC2)cc(COCc2ccccc2)c2cccnc12,-,-,-,-,.,-,-
SMILES,B2AR ag,Exocytosis inh,HTR2A ag,ABHD5-PLIN5 inh,NTR1 agonist,Beta2AR ag CP1,B2AR FAP counter
CC(C)c1ccc(C(=O)NCCCN2CCN(CCCNC(=O)c3ccc(C(C)C)cc3)CC2)cc1,46,-,-,-,-,-,-
O=C(c1cc(C(=O)N2CCCC2)cc([N+](=O)[O-])c1)N1CCCC1,-,-,-,-,-,.,.
COc1cccc(C(O)c2ncc(-c3ccccc3)[nH]2)c1 (stereo not drawn),.,-,-,-,.,.,.
CCCCCc1cc(=O)oc2c(C(CCN3CCCCC3)c3ccc4c(c3)OCO4)c(OC)cc(OC)c12 (stereo not drawn),-,-,-,-,-,.,.
CCC(=O)N1CCC(C)(C(=O)Nc2ccc3c(c2)OCCO3)C1 (stereo not drawn),.,-,-,-,.,.,.
Cc1nc(N2CCOCC2)nc2c1CCC2,-,-,-,-,-,.,.
C=CCNC(=S)NNc1nc2sc3c(c2c(=O)[nH]1)CC(C)(C)OC3,-,-,-,-,-,.,.
CCOc1ccc(NC(=O)CN(C)C(=O)CC2OC(=O)c3ccccc32)cc1OCC (stereo not drawn),-,-,-,-,-,.,.
CCC(=O)N1CCN(c2ccc(NC(=O)c3cc4ccccc4o3)cc2Cl)CC1,-,-,-,-,-,.,.
Cc1ccccc1-c1cc2nc(Oc3cccc(F)c3)n(C)c(=O)c2s1,.,-,-,-,.,.,.
Cc1ccc(NC(=O)c2ncn(CCCNCCCc3ccccc3)n2)cc1C,42,-,-,-,.,-,-
O=C(COc1ccc(S(=O)(=O)N2CCOCC2)cc1)Nc1ccccc1C(F)(F)F,-,-,-,-,-,-,-
CCCCC(=O)Nc1ccc(C(=O)N(CC)c2ccccc2C)cc1,63,-,-,-,-,-,-
Clc1ccccc1C(c1ccccc1)(c1ccccc1)n1ccnc1,51,-,-,-,-,30,-
CCOc1ccc(C(=O)C(CCC(CN(C)C)C(=O)c2ccc(OCC)cc2)CN(C)C)cc1 (stereo not drawn),110,60,-,49,.,-,-
CCOC(=O)c1ccc(S(=O)(=O)N2CCN(C3CC(=O)N(c4ccc(OC)cc4)C3=O)CC2)cc1 (stereo not drawn),52.3,-,-,-,.,-,-
Cc1c(C)n(CC(O)CSc2ccccc2)c2ccccc12 (stereo not drawn),.,-,-,-,.,.,.
COc1ccc(C(=O)N2CCOC2CNC(=O)C(=O)NCCc2ccc(OC)c(OC)c2)cc1 (stereo not drawn),-,-,-,-,-,.,.
Cc1ccccc1Cn1c(=N)n(CC(=O)c2ccc([N+](=O)[O-])cc2)c2ccccc21,55,-,-,-,.,22,-
CCCn1c(=N)n(CC(=O)c2ccc([N+](=O)[O-])cc2)c2ccccc21,-,-,-,-,-,.,.
CN1CCCC(CC2c3ccccc3Sc3ccccc32)C1 (stereo not drawn),-,-,-,-,-,-,-
COc1ccc(Nc2nnc(SCc3cc([N+](=O)[O-])cc4c3OCOC4)s2)cc1,-,-,-,-,-,.,.
O=C(Nc1cccc(-c2nc3ccccc3s2)c1)c1cccs1,52,-,-,-,-,46,-
CCN1/C(=C\C(=S)Nc2ccccc2)Sc2ccccc21,-,-,-,-,-,.,.
COc1ccc(CCNCC(O)c2ccccc2)cc1 (stereo not drawn),-,-,-,-,-,-,-
Cc1ccc(S(=O)(=O)N2CCC(C(=O)Nc3nnc(-c4ccc(F)cc4)s3)CC2)cc1,65,-,-,-,-,-,-
